Test results reported in PubChem BioAssay (NCATS).
Records with an inconclusive call do not appear. Entries that show only a call come without a potency. Activity calls are given as the source filed them. Calls follow the shape of the dose curve; as a rule, active = well fitted curve in the direction sought with a large enough effect; inconclusive = small, poorly fitted or top-dose-only effect, or another doubt; inactive = no such curve, though single readings can be large or run the other way.

Molecular target: Ferritin light chain (Equus caballus) (UniProt P02791)
Assay: qHTS Validation Assay for Identification of Novel General Anesthetics (AID 2323)
Settings: horse apoferritin, anesthetic-site fluorescent probe displacement; series mostly up to 76.9 µM
From the text: Source: NIH Chemical Genomics Center [NCGC]
Assay Submitter: Roderic Eckenhoff, University of Pennsylvania
Screening Center PI: Christopher P. Austin, NIH
Probe Development: NIH Chemical Genomics Center [NCGC]
Anesthetic development has remained a largely empirical process. There are growing concerns about the cognitive effects of known general anesthetics and acceleration of the onset of neurodegenerative disease. The compounds' toxicity and multiple specific binding targets in the mammalian brain [4] has made them less attractive as drug leads. In this assay, a GABAergic mimetic model system, apoferritin and a profluorescent 1-aminoanthracene ligand (1-AMA), was used to construct a competitive binding assay for identification of novel general anesthetics. The assay was validated for 1-AMA using other known anesthetics, such as isoflurane (CID:3763) and propofol (CID: 4943), [6].
[1] S.L. Bianchi, T. Tran, C. Liu, S. Lin, Y. Li, J.M. Keller, R.G. Eckenhoff, and M.F. Eckenhoff, Brain and behavior changes in 12-month-old Tg2576 and nontransgenic mice exposed to anesthetics. Neurobiol Aging 29 (2008) 1002-10.
[2] Z. Xie, Y. Dong, U. Maeda, R.D. Moir, W. Xia, D.J. Culley, G. Crosby, and R.E. Tanzi, The inhalation anesthetic isoflurane induces a vicious cycle of apoptosis and amyloid beta-protein accumulation. J Neurosci 27 (2007) 1247-54.
[3] P. Honegger, and J.M. Matthieu, Selective toxicity of the general anesthetic propofol for GABAergic neurons in rat brain cell cultures. J Neurosci Res 45 (1996) 631-6.
[4] M.F. Eckenhoff, K. Chan, and R.G. Eckenhoff, Multiple specific binding targets for inhaled anesthetics in the mammalian brain. J Pharmacol Exp Ther 300 (2002) 172-9.
[5] C.A. Butts, J. Xi, G. Brannigan, A.A. Saad, S.P. Venkatachalan, R.A. Pearce, M.L. Klein, R.G. Eckenhoff, and I.J. Dmochowski, Identification of a fluorescent general anesthetic, 1-aminoanthracene. Proc Natl Acad Sci U S A 106 (2009) 6501-6.
[6] W.A. Lea, J. Xi, A. Jadhav, L. Lu, C.P. Austin, A. Simeonov, and R.G. Eckenhoff, A high-throughput approach for identification of novel general anesthetics. PLoS One 4 (2009) e7150.
Three uL of reagents (free 1-AMA (50% saturated solution of 1-aminoanthracene
in PBS) in columns 3, 4 as negative control and 1-AMA/apoferritin mixture (10 uM horse-spleen apoferritin in 50% saturated 1-aminoanthracene in PBS) in columns 1, 2, 5-48) was dispensed into 1536-well Greiner black assay plates. Compounds (23 nL) were transferred via Kalypsys pintool equipped with 1,536-pin array (10 nL slotted pins, V&P Scientific, San Diego, CA). Titration of the positive control, propofol, were delivered via pin transfer from separate control plates to the 2nd column of each assay plate. The starting concentration of the control, dissolved in DMSO, was at 160 mM, followed by two-fold dilution points in duplicate, for a total of 16 concentrations. The plates were incubated for 10 min at room temperature, and then read on an EnVision HTS multilabel reader (Perkin-Elmer, Waltham, MA) (end point read, 3 min/plate) using Fura2 BFP excitation filter (380 nm, bandwidth 10 nm) and fluorescein emission filter (535 nm, bandwidth 25 nm) set. A LANCE/DELFIA dichroic mirror with a cutoff wavelength at 400 nm was used to maximize signal accuracy and strength. Vehicle-only plates, with DMSO being pin-transferred to the entire column 5-48 compound area, were inserted uniformly at the beginning and the end of each library in order to monitor for and record any shifts in the background. Activity was computed as the normalized fluorescence response relative to free 1-AMA and 1-AMA/apoferritin complex values. Concentration-effect relationships were derived by using curve fitting algorithms developed in-house (http://ncgc.nih.gov/pub/openhts/). A four parameter Hill equation was fitted to the concentration-response data by minimizing the residual error between the modeled and observed responses.
Potency is read from the fitted curve at half-maximal effect.

Row | Compound | Potency
1 | Oc1ccc(-c2nc(-c3ccc(F)cc3)c(-c3ccncc3)[nH]2)cc1 | inactive
2 | COc1ccccc1N1CCN(CCN(C(=O)C2CCCCC2)c2ccccn2)CC1 | inactive
3 | O=c1c(O)c(-c2cc(O)c(O)c(O)c2)oc2cc(O)cc(O)c12 | inactive
4 | O=c1c(O)c(-c2ccc(O)cc2O)oc2cc(O)cc(O)c12 | inactive
5 | CC(=O)O[C@H]1C(=O)[C@@]2(C)C([C@H](OC(=O)c3ccccc3)[C@]3(O)C[C@H](OC(=O)[C@H](O)[C@@H](NC(=O)c4ccccc4)c4ccccc4)C(C)=C1C3(C)C)[C@]1(OC(C)=O)CO[C@@H]1C[C@@H]2O (stereo not given in full) | inactive
6 | OC(CN1CCN(c2cccc(Cl)c2)CC1)C(c1ccccc1)c1ccccc1 (stereo not given) | inactive
7 | NC(=NCc1ccccc1)NC(=O)c1nc(Cl)c(N)nc1N | inactive
8 | NCCCCNCCCN | inactive
9 | O=C1NC(=O)C(c2ccccc2[N+](=O)[O-])=C1Nc1ccc(O)c(Cl)c1 | inactive
10 | NNc1nncc2ccccc12 | inactive
11 | C[C@H](Cc1ccc(O)c(O)c1)[C@@H](C)Cc1ccc(O)c(O)c1 | 12.6 µM (active)
12 | CNC[C@H](O)c1ccc(O)c(O)c1 | inactive
13 | Cc1c(OCC(F)(F)F)ccnc1CS(=O)c1nc2ccccc2[nH]1 (stereo not given) | inactive
14 | Cc1nc2n(c(=O)c1CCN1CCC(c3noc4cc(F)ccc34)CC1)CCCC2 | inactive
15 | O=C(NCC1CCCCN1)c1cc(OCC(F)(F)F)ccc1OCC(F)(F)F (stereo not given) | inactive
16 | O=C(O)c1cccnc1Nc1cccc(C(F)(F)F)c1 | inactive
17 | Nc1nc(OCc2ccccc2)c2[nH]cnc2n1 | inactive
18 | O=C(CCc1ccc(O)cc1)c1c(O)cc(O)cc1O | inactive
19 | COc1ccc2cc([C@H](C)C(=O)O)ccc2c1 | inactive
20 | O=c1cc(N2CCOCC2)oc2c(-c3ccccc3)cccc12 | inactive
21 | COc1cc2nc(N3CCN(C(=O)C4CCCO4)CC3)nc(N)c2cc1OC (stereo not given) | inactive
22 | O=c1ccc2ccc(O)c(O)c2o1 | inactive
23 | C[C@@H](N)C1CCC(C(=O)Nc2ccncc2)CC1 (stereo not given in full) | inactive
24 | CC1(C)NC(=O)N(c2ccc([N+](=O)[O-])c(C(F)(F)F)c2)C1=O | inactive
25 | O=C(c1ccccc1)c1ccc2n1CCC2C(=O)O (stereo not given) | inactive
